In PubChem BioAssay AID1159580 (chemical genetic matrix, 2015):
Where “and” joins values, the source holds several entries; their conditions need not be identical. Equal entries are not always repeated. About 2,000 (36%) of roughly 5,500 compounds were called active. Roughly 18% stayed inconclusive and do not appear here. Cut-off read from the data, not from the text of the source: active = normalized growth mostly below about 0.91 (no sharp cut-off); inconclusive = no clear call, values can overlap the other calls; inactive = mostly above about 0.92. Some of the results follow.

Test: chemical genetic growth profiling, strain panel (AID 1159580);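 note: tested at 20 µM; growth read once vehicle control cultures reached saturation at 30 °C; 1 = growth at the plate median or of vehicle wells; lower values mean less growth of the strain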
Conditions: S. cerevisiae deletion strains, growth OD

Measured: normalized growth

OCC(O)CN1CCN(c2ccccc2)CC1 (stereo unspecified)
inactive: locus YAL013W, strain DEP1, stronger effect = lower value 0.995 | locus YAL021C, strain ccr4, stronger effect = lower value 0.923 | locus YAL026C, strain drs2, stronger effect = lower value 0.982 | locus YAL030W, strain snc1, stronger effect = lower value 0.996 | locus YBL061C, strain skt5, stronger effect = lower value 0.989 | locus YBR009C, strain hhf1, stronger effect = lower value 1 | locus YBR021W, strain FUR4, stronger effect = lower value 0.972 | locus YBR023C, strain chs3, stronger effect = lower value 0.997 | locus YBR171W, strain sec66, stronger effect = lower value 0.968 | locus YBR229C, strain ROT2, stronger effect = lower value 0.984 | locus YBR231C, strain swc5, stronger effect = lower value 0.999 | locus YBR279W, strain paf1, stronger effect = lower value 0.974 | locus YCL011C, strain gbp2, stronger effect = lower value 0.977 | locus YCL016C, strain dcc1, stronger effect = lower value 0.988 | locus YCL029C, strain bik1, stronger effect = lower value 0.978 | locus YCL061C, strain MRC1, stronger effect = lower value 0.973 | locus YCL069W, strain vba3, stronger effect = lower value 0.989 | locus YCR088W, strain abp1, stronger effect = lower value 0.98 | locus YDL005C, strain med2, stronger effect = lower value 0.963 | locus YDL035C, strain GPR1, stronger effect = lower value 1.02 | locus YDL040C, strain nat1, stronger effect = lower value 0.979 | locus YDL074C, strain BRE1, stronger effect = lower value 0.984 | locus YDL101C, strain DUN1, stronger effect = lower value 0.984 | locus YDL134C, strain PPH21, stronger effect = lower value 0.991 | locus YDL185W, strain tfp1, stronger effect = lower value 0.99 | locus YDL192W, strain arf1, stronger effect = lower value 0.995 | locus YDR001C, strain nth1, stronger effect = lower value 0.98 | locus YDR069C, strain doa4, stronger effect = lower value 0.982 | locus YDR101C, strain arx1, stronger effect = lower value 0.965 | locus YDR137W, strain rgp1, stronger effect = lower value 0.95 | locus YDR150W, strain NUM1, stronger effect = lower value 1 | locus YDR159W, strain sac3, stronger effect = lower value 1.01 | locus YDR162C, strain NBP2, stronger effect = lower value 1.01 | locus YDR195W, strain ref2 0.967 | locus YDR297W, strain sur2, stronger effect = lower value 0.982 | locus YDR318W, strain mcm21, stronger effect = lower value 0.989 | locus YDR334W, strain swr1, stronger effect = lower value 0.945 | locus YDR335W, strain msn5, stronger effect = lower value 0.978 | locus YDR388W, stronger effect = lower value 0.991 | locus YDR392W, strain spt3, stronger effect = lower value 0.931 | locus YDR502C, strain sam2, stronger effect = lower value 0.995 | locus YEL003W, strain gim4, stronger effect = lower value 0.938 | locus YEL037C, strain rad23, stronger effect = lower value 0.986 | locus YEL061C, strain CIN8 (second series), stronger effect = lower value 0.985 | locus YEL061C, strain CIN8, stronger effect = lower value 1 | locus YER015W, strain faa2, stronger effect = lower value 1 | locus YER016W, strain bim1, stronger effect = lower value 0.991 | locus YER110C, stronger effect = lower value 0.988 | locus YER111C, strain swi4, stronger effect = lower value 0.983 | locus YER155C, strain BEM2 (second series), stronger effect = lower value 1 | locus YER155C, strain BEM2, stronger effect = lower value 0.977 | locus YER167W, strain BCK2, stronger effect = lower value 1.01 | locus YGL078C, strain dbp3, stronger effect = lower value 0.991 | locus YGL086W, strain mad1, stronger effect = lower value 0.998 | locus YGL167C, strain pmr1, stronger effect = lower value 0.998 | locus YGL173C, strain kem1, stronger effect = lower value 0.978 | locus YGL227W, strain vid30, stronger effect = lower value 0.985 | locus YGL240W, strain doc1, stronger effect = lower value 1.01 | locus YGL248W, strain PDE1, stronger effect = lower value 0.975 | locus YGL253W, strain hxk2, stronger effect = lower value 0.993 | locus YGR078C, strain PAC10, stronger effect = lower value 0.99 | locus YGR135W, strain pre9, stronger effect = lower value 0.98 | locus YGR229C, strain SMI1, stronger effect = lower value 1.01 | locus YGR252W, strain gcn5, stronger effect = lower value 1.08 | locus YHR013C, strain ard1, stronger effect = lower value 0.953 | locus YHR027C, strain rpn1, stronger effect = lower value 0.984 | locus YHR030C, strain SLT2, stronger effect = lower value 0.991 and 0.969 | locus YHR079C, strain IRE1 (second series), stronger effect = lower value 0.991 | locus YHR079C, strain IRE1, stronger effect = lower value 0.965 | locus YHR094C, strain hxt1, stronger effect = lower value 0.992 | locus YHR129C, strain ARP1, stronger effect = lower value 0.985 | locus YHR142W, strain chs7, stronger effect = lower value 0.932 | locus YHR200W, strain rpn10, stronger effect = lower value 0.993 | locus YIL066C, strain RNR3, stronger effect = lower value 1 | locus YIL073C, strain SPO22, stronger effect = lower value 1.03 | locus YIL125W, strain kgd1, stronger effect = lower value 1 | locus YIR030C, strain dcg1, stronger effect = lower value 0.988 | locus YJL092W, strain hpr5, stronger effect = lower value 0.965 | locus YJL095W, strain BCK1 (second series), stronger effect = lower value 0.989 | locus YJL095W, strain BCK1, stronger effect = lower value 0.981 and 0.975 | locus YJL115W, strain asf1, stronger effect = lower value 0.965 | locus YJL129C, strain trk1, stronger effect = lower value 0.957 | locus YJL134W, strain LCB3, stronger effect = lower value 0.988 | locus YJL154C, strain vps35, stronger effect = lower value 0.983 | locus YJL164C, strain tpk1, stronger effect = lower value 0.966 | locus YJL166W, strain qcr8, stronger effect = lower value 1 | locus YJL168C, strain set2, stronger effect = lower value 0.983 | locus YJL187C, strain SWE1 (second series), stronger effect = lower value 0.988 | locus YJL187C, strain SWE1, stronger effect = lower value 0.981 | locus YJR043C, strain POL32, stronger effect = lower value 0.977 | locus YJR066W, strain TOR1, stronger effect = lower value 0.908
